High-throughput results as filed in PubChem.
Sampled rows, rich in hits. Any-hit rate of the full collection: about 1.5%.
Neddyl block: inhibitors of cullin neddylation, primary screen, biochemical, TR-FRET, uHTS, NAE and Ubc12 | NEDD8-conjugating enzyme Ubc12 (Homo sapiens) + NEDD8-activating enzyme E1 regulatory … | inhibition, % at 25 µM | 0.58% of 360,000 active | AID 651699, 2012; in the data active = inhibition above about 36%
NadD inh: inhibitors of S. aureus NadD, primary screen, biochemical, colorimetric, uHTS; AID 602399, 2012; Nicotinate-nucleotide adenylyltransferase NadD (Staphylococcus aureus N315); 0.78% of 360,000 active; purified NadD enzyme, colorimetric absorbance read-out; inhibition, % at 20 µM; in the data active = inhibition above about 26%
NPR2 activator: human GC-B receptor activators, primary screen, HEK293 GC-B cells, cGMP TR-FRET, EC30 CNP | activation, % at 10 µM | 0% at EC30 CNP, 100% saturating CNP | AID 1920062, 2024 | 0.11% of 370,000 active;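 active = activation at 10 µM reaching about 35% in either raw or pattern-adjusted values, limit read from the data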
NPR1 activator: GC-A stimulated cGMP production enhancers – HEK293 GC-A cells, cGMP TR-FRET, EC30 ANP, primary screen; 0.14% of 370,000 active; AID 1671463, 2021; Atrial natriuretic peptide receptor 1 (Homo sapiens), P16066; activation, % at 10 µM; 0% at EC30 ANP, 100% saturating ANP; in the data active = activation above about 40%
Large screens that a line does not name were inactive.

COc1ccc(C(=O)Nn2c(SCc3ccc([N+](=O)[O-])cc3)nc3ccccc3c2=O)cc1	NadD inh 33
Cc1ccc(-c2cc(C(=O)NCCCN3CCOCC3)c3ccccc3n2)cc1	Neddyl block 53
O=C(CNc1cccc2ccccc12)N/N=C/c1ccc[nH]1	none
COc1cc(C2Nc3ccccc3C(=O)N2c2ccccc2OC)ccc1O (configuration not stated)	none (not shown: Neddyl block)
CCCCOC(=O)c1ccc(N=Nc2c(C)c(C#N)c(O)[nH]c2=O)cc1	NadD inh 52
COc1c(Br)cc(Br)cc1/C=N/NC(=O)c1ccncc1	none
COc1ccc(Cn2cc(CN3[C@H](C)COc4cc(Br)ccc4S3(=O)=O)nn2)cc1	none (no result: Neddyl block, NadD inh)
Cc1ccccc1NC(=O)/C=C/c1ccc([N+](=O)[O-])s1	Neddyl block 44 (no result: NPR2 activator, NPR1 activator)
COc1ccc(C(=O)c2ccc3oc(-c4ccc(OC)cc4)c(C#CCCO)c3c2)cc1	none
c1cc2c3c(cccc3c1)NC1(CCC3(CC1)Nc1cccc4cccc(c14)N3)N2	Neddyl block 58, NadD inh 51
Cc1ccc(Cn2c(=N)c(C(=O)NCC3CCCO3)cc3c(=O)n4cccc(C)c4nc32)cc1 (configuration not stated)	NPR2 activator 37, NPR1 activator 40 (not shown: Neddyl block)
O=[N+]([O-])c1c(Nc2cccc(O)c2)cc(Cl)c2nonc12	NPR2 activator 37
CCOc1ccc(-n2c(SC/C=C/c3ccccc3)nnc2-c2cccs2)cc1	none (no result: Neddyl block, NadD inh)
CC(=O)C1=C(C)N(Cc2ccc(Br)cc2)C(=S)NC1c1ccc(F)cc1 (configuration not stated)	none (no result: Neddyl block, NadD inh)
COc1ccc(OC)c(Nc2nc(-c3sc(N)nc3C)cs2)c1	NadD inh 32
O=C(Nc1ccc(N2CCCC2)cc1)c1ccc(Br)o1	NadD inh 44
O=C(c1cnn2c(C(F)(F)F)cc(-c3ccc4c(c3)OCO4)nc12)N1CCCC1	NPR2 activator 45
CC(C)Nc1nc(Cl)nc(N(C#N)CN2C(=O)c3ccccc3C2=O)n1	NPR2 activator 48, NPR1 activator 48
Cn1c(=O)oc2cc(S(=O)(=O)N3CCN(C(=O)C4CCCO4)CC3)ccc21 (configuration not stated)	none (no result: Neddyl block, NadD inh)
CCCCCCc1cc2cc(C(=O)Nc3ccccc3)c(=O)oc2cc1O	none
NS(=O)(=O)c1ccc(N=Nc2c(O)c(C(=O)O)cc3ccccc23)cc1	NadD inh 31
S=C(c1ccc(-c2cccc(Cl)c2)o1)N1CCCCC1	none
CCN(CC)S(=O)(=O)c1ccc(O)c(NC(=O)c2cc(-c3cc(OC)c(OC)c(OC)c3)nc3ccccc23)c1	Neddyl block 38 (no result: NPR2 activator, NPR1 activator)
COc1ccc(-c2nc3c(C)cc(Br)cn3c2Cc2ccccc2C(F)(F)F)cc1OC	none (no result: Neddyl block, NadD inh)
CC(=O)Oc1ccc(C#C/C=C2\c3ccccc3C(=O)N2c2ccccc2)cc1	none (no result: NPR2 activator, NPR1 activator)
CCn1cc([N+](=O)[O-])c(C(=O)N2N=C(c3ccc4ccccc4c3)CC2c2cc(Br)ccc2O)n1 (configuration not stated)	NadD inh 40 (no result: NPR2 activator, NPR1 activator)
CCN(CC)Cc1cc(O)c(CN(CC)CC)cc1O	NadD inh 31
O=C1CCCC2=C1C1(CCCCC1)N=C(Nc1nc3ccccc3o1)N2	none (not shown: Neddyl block)
CCOC(=O)CC[C@H]1CC[C@]2(CCCN(C(=O)C3CCCC3)C2)O1	none (no result: Neddyl block, NadD inh)
CCOC(=O)c1c(NC(=O)C(=O)N/N=C/c2ccc(O)c(OC)c2)sc2c1CCCCC2	NadD inh 32
CN(C(=O)CNC(=O)c1ccccc1OCC(=O)Nc1ccc(I)cc1)c1ccccc1	none (no result: Neddyl block, NadD inh)
O=C(OC12CCCN(C1)/C(=C/c1ccccc1)C2)c1ccccc1 (configuration not stated)	none (no result: Neddyl block, NadD inh)
CCN1CCN(c2ccc(NC(=O)c3ccc(Br)o3)cc2)CC1	none
COC(=O)C1CN(Cc2ccc(OC)cc2)CCS(=O)(=O)N1Cc1ccc(Cl)cc1 (configuration not stated)	none (no result: Neddyl block, NadD inh)
O=C1C(=O)N(CCN2CCOCC2)C(c2cccc(Cl)c2)/C1=C(\O)c1ccc2c(c1)OCCO2 (configuration not stated)	none
CN(C)S(=O)(=O)c1cccc(NC(=O)c2cc3c(=O)n4ccccc4nc3s2)c1	Neddyl block 61
C[C@@H]1ON(C)[C@H]2C[C@H]3c4cc(Br)ccc4CCN3C[C@@H]12	none (no result: Neddyl block, NadD inh)
O=C(CCSc1ccccn1)c1ccccc1	NPR1 activator 52
Brc1ccccc1C1Cc2nnccc2CN1 (configuration not stated)	none (no result: Neddyl block, NadD inh)
FC(F)(F)Oc1cccc(Cn2ccc3ccc(-c4ccc5ccn(Cc6ccccc6)c5c4)cc32)c1	none (no result: Neddyl block, NadD inh)
Cc1cc(Nc2ccccc2C(=O)O)n2ncnc2n1	Neddyl block 40
O=C(N[C@H](C(=O)N1CCC[C@H]1C(=O)NC1CCCC1)C1CCCCC1)c1ccco1	none (no result: Neddyl block, NadD inh)
O=C1NN(c2ccccc2)C(=O)/C1=C\c1cccn1-c1ccc(Cl)c([N+](=O)[O-])c1	NadD inh 42
Cc1ccnc(Nc2nc(-c3ccccc3)cs2)c1	none
CCC(=O)NNC(=S)NC(=O)c1ccc(C)cc1	none
C/C=C\C=C/C(=O)Nc1cccc(C2=NOC3(C2)C[C@@H](C(N)=O)N(C(=O)/C=C/C=C\C)C3)c1 (some centres not stated)	NadD inh 31 (no result: NPR2 activator, NPR1 activator)
Cc1cc(C(=O)OCC(=O)NC2CCCC2)c2ccccc2n1	none
O=C(CNCCO)N1CCc2ccccc21	none
COc1ccc(/C=C2/C(=O)N(c3nc4ccccc4s3)N=C2CSc2ccc(Cl)cc2)cc1	NadD inh 73
Cc1ccc2c3c(cccc13)-c1ccccc1C2=O	none
O=C(NC(=S)Nn1cnc2c(cnn2-c2ccccc2)c1=O)c1ccc(Cl)cc1	none
Cc1ccc(NC2=C/C(=N/S(=O)(=O)c3cccs3)c3ccccc3C2=O)cc1C	none
Cc1cccc(Nc2nc3c(S(=O)(=O)c4ccccc4)nnn3c3ccccc23)c1	NPR2 activator 42
Cn1cnnc1SCc1ccc(C(=O)N=Nc2c(O)n(Cc3ccc(Cl)cc3)c3ccccc23)cc1	NadD inh 35
CC(NC(=O)C1=CC=CN2CCS(=O)(=O)N=C12)c1ccc(Cl)cc1Cl (configuration not stated)	Neddyl block 55
O=C(c1cnn2c(-c3ccccc3)cc(-c3ccccc3)nc12)N1CCN(Cc2ccccc2)CC1	NPR2 activator 35 (not shown: Neddyl block)
